For 86 compounds, inhibition results are on record in PubChem BioAssay AID588405 (Sanford-Burnham Center for Chemical Genomics, 2011).

The whole screen tested about 360,000 compounds, of which about 6,200 (1.7%) were called active.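 Rule for the calls: active = inhibition of at least 50% at 20 µM; inactive = the rest.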 For the sample, actives were picked, then their nearest neighbours and some compounds at random.

The assay can be described thus: Peg3 promoter-driven luciferase inhibitors, primary screen, cell-based, HeLa, luciferase luminescence (AID 588405). As to conditions: HeLa PEG-Prom luciferase reporter, overnight, at 20 µM, stronger effect = higher value. (In a reporter assay the amount or activity of a reporter protein is the signal.)
Regarding `CSC1=NCCN1C(=O)c1ccc(S(=O)(=O)N2CCOCC2)cc1`, the inhibition (commonly the relative decrease from the control value, in per cent) was -13.6% (inactive).

`Cc1ccc(-c2nn(C(C)(C)C)c3ncnc(N)c23)cc1`: the inhibition is 55.2% (active).

`Cc1cc(C)c2[nH]c(=O)c(CN(Cc3ccccc3)C(=S)NCCCN(C)C)cc2c1`: the inhibition is 66.4% (active).

For the compound `CNC(=O)c1ccsc1NC(=O)c1ccc(S(=O)(=O)N2CCc3ccccc32)cc1`, the inhibition was 50.7% (active).

Regarding `CC(C#N)OC(=O)c1cccnc1SCC(=O)Nc1ccc2c(c1)OCO2` (stereo unspecified), the inhibition is -92% (inactive).

Regarding `CNC[C@H](CC1CCCCC1)NC[C@H](NCCC1CCCC1)[C@H](C)O`, the inhibition is 73.8% (active).

Consider `COC(=O)c1ccc2nc(-c3cccc(Br)c3)c(Cc3ccc(OC)cc3C)n2c1`, for which the inhibition is -33% (inactive).

Turning to `Cc1ccc(CS(=O)(=O)c2ncc(Cl)c(C(=O)Nc3nnc(C)s3)n2)cc1`, the inhibition is 98.9% (active).

`Cc1nc2ccccc2c2oc(C(=O)NCCCN3CCC(C)CC3)cc12`: the inhibition was -9.23% (inactive).

On to `COC(=O)c1ccc(/C=C2/C(=O)Oc3ccccc32)cc1`, for which the inhibition is 11.1% (inactive).

Take `Cc1ccc(Cc2cnc(NC(=O)/C(C#N)=C/c3ccc(-c4cccc([N+](=O)[O-])c4)o3)s2)cc1`: the inhibition is 71.1% (active).

As for `COCCNc1nc(Nc2ccccc2Cl)c2sc(-c3ccccc3)cc2n1`, the inhibition was 5.82% (inactive).

In the case of `Cc1ccc(-c2ccc(/C=C(\C#N)C(N)=S)o2)c([N+](=O)[O-])c1`, the inhibition is -30.5% (inactive).

Take `O=C(c1[nH]ncc1-c1ccc(Cl)cc1)C1CO1` (stereo unspecified): the inhibition is 52% (active).

`CCn1c(=O)c(=O)[nH]c2c(=O)oc3ccc(S(=O)(=O)Nc4ccc(OC)cc4)cc3c21`: the inhibition is -5.21% (inactive).

Regarding `COc1ccccc1-n1c(SCC(=O)Nc2cccc(C(=O)O)c2)nnc1-c1ccccc1O`, the inhibition is -4.09% (inactive).

Consider `O=C(CNC(=O)OCc1ccccc1)Oc1cc2oc(=O)cc(-c3ccccc3)c2cc1Cl`, for which the inhibition was 11.5% (inactive).

On to `CCOc1cc(N2CCOCC2)c(OCC)cc1NC(=O)c1ccc(C)s1`, for which the inhibition is -88.6% (inactive).

Consider `COc1ccc(S(=O)(=O)N2CCCCC2)cc1NC(=O)c1cc([N+](=O)[O-])ccc1N1CCOCC1`, for which the inhibition was 13.5% (inactive).

In the case of `COC(=O)Cc1ccc(OC2(C)CCN(Cc3ccc4c(c3)OCCO4)C2)cc1` (stereo unspecified), the inhibition was -18.6% (inactive).

On to `CC(=O)C12CC(C)=C(C)CC1CC1C3CCC4=CC(=O)CCC4(C)C3CCC12C` (stereo unspecified), for which the inhibition was 14% (inactive).

Regarding `O=C(Nc1cccc(S(=O)(=O)N2CCOCC2)c1)C12CC3CC(CC(C3)C1)C2`, the inhibition is 13.8% (inactive).

With `CCN(CC(=O)NC1CCS(=O)(=O)C1)c1nc(-c2cccnc2)nc2ccccc12` (stereo unspecified), the inhibition was -4.15% (inactive).

For the compound `COc1ccccc1-n1nnnc1SCC(=O)NC(=O)Cc1ccccc1`, the inhibition is 3.09% (inactive).

As for `Cc1ccc2nc(-c3ccncc3)cc(C(=O)Nc3ccncc3)c2c1`, the inhibition is 70.2% (active).

Regarding `CC1=C(C(=O)N2CCOCC2)CC(CC(=O)NCc2cccs2)C(=O)N1CCCN1CCCC1=O` (stereo unspecified), the inhibition was 0.54% (inactive).

`CCCCOc1ccc(N(CC(=O)NC(C)C)C(=O)CCC(=O)Nc2ccccn2)cc1`: the inhibition is -4.29% (inactive).

On to `CC(=O)N1CCN(S(=O)(=O)c2ccc(C)c([N+](=O)[O-])c2)C1C(C)C` (stereo unspecified), for which the inhibition is 9.74% (inactive).

Consider `O=C(/C=C/[C@H]1O[C@@H](n2ccc(=O)[nH]c2=O)[C@H](O)[C@@H]1O)NCc1ccccn1`, for which the inhibition was 12.5% (inactive).

For the compound `O=C(NCc1cccnc1)c1cc(C2CCCCN2C(=O)CCc2ccccc2)on1` (stereo unspecified), the inhibition was -5.2% (inactive).

Turning to `CCOC(=O)/C=c1\s/c(=C\c2ccc(C#N)cc2)c(=O)n1CC(=O)Nc1cccc(C)c1C`, the inhibition is 57.2% (active).

`CCOC(=O)C1(C)CCCN(C(=O)c2ccc(F)c(Cl)c2)C1` (stereo unspecified): the inhibition is 8.51% (inactive).

With `COc1cccc2sc(N(CCCN(C)C)C(=O)CCS(=O)(=O)c3ccccc3)nc12`, the inhibition is 96.4% (active).

For `O=C(NC1CCCC1)C1CCN(C(=O)Nc2cccc(Cl)c2)CC1`, the inhibition is 17% (inactive).

With `O=C1NC[C@H](Cc2ccc(O)cc2)N(C[C@H]2CCCN2C[C@H](Cc2ccccc2)N2C[C@H](Cc3ccccc3)N(CCc3ccccc3)C(=O)C2=O)C1=O`, the inhibition was -4.33% (inactive).

For the compound `CCOC(=O)c1ccc(NC(=O)c2nc[nH]c2C(=O)NCc2ccccc2)cc1`, the inhibition is 32.4% (inactive).

Regarding `Cc1ccc(-c2nc3ccc(Br)cn3c2Cc2ccccc2C(F)(F)F)cc1`, the inhibition was -138% (inactive).

Consider `CC(O)(c1cccc(F)c1)c1nc(-c2ccc3c(c2)OCO3)cs1` (stereo unspecified), for which the inhibition is -65.7% (inactive).

For `Cc1cc(C(=O)N2CCCC2(C)C(=O)O)c(C)o1` (stereo unspecified), the inhibition is -4.99% (inactive).

As to `O=C(O)Cc1ccc(NCc2ccccc2Cl)cc1`, the inhibition was -84.7% (inactive).

For `Cc1cccc(NC(=O)CN2CCN(C(=O)C3CCN(C(=O)/C=C/c4ccccc4)CC3)CC2)c1C`, the inhibition is -10.7% (inactive).

Take `CN[C@H](C(=O)NC[C@H]1O[C@@H](n2cnc3c(N)ncnc32)[C@H](O)[C@@H]1O)[C@@H](C)OCc1ccccc1`: the inhibition was -6.23% (inactive).

As for `COC(=O)C1=C(C)N(Cc2ccccc2)C(=NCCCOC(C)C)N[C@H]1c1ccccc1`, the inhibition was -9.14% (inactive).

As to `CCN1CCCC1CNC(=O)c1cc2c(=O)n(C)c3ccccc3c2n1C` (stereo unspecified), the inhibition is -10.3% (inactive).

On to `Nc1nc2cc(Cl)ccc2n1N`, for which the inhibition is -1.93% (inactive).

Consider `CCCNC(=O)C1(C)CCN1C(=O)C1(c2ccccc2)CC1` (stereo unspecified), for which the inhibition was 8.72% (inactive).

For `Cc1cc(C)c2c(Cn3ccnc3)cc(=O)oc2c1`, the inhibition is 18.3% (inactive).

As to `CN(C)C(=O)CCc1ccc2c3c([nH]c2c1)[C@]1(CCC2CCCC2)[C@@H](C(=O)N2CCOCC2)C[C@H](CC(=O)NCc2ccco2)C(=O)N1CC3`, the inhibition was 0.84% (inactive).

For the compound `CC(C)NC(=O)C1(C)CCCCN1Cc1cccc(C(F)(F)F)c1` (stereo unspecified), the inhibition is -13.2% (inactive).

`Cc1cc(NC(=O)CSc2ncc(C(F)(F)F)cc2Cl)no1`: the inhibition was 5.97% (inactive).

For `O=S(=O)(c1ccccc1)N1CCc2ccccc21`, the inhibition was 5.92% (inactive).

For `Cc1coc2c1c(C)cc1oc(=O)c(CC(=O)NCC(=O)N[C@H](C(=O)O)C(C)C)c(C)c12`, the inhibition is -3.37% (inactive).

Consider `Cc1ccc([C@@H]2CC(=O)[C@@H]3CN(S(=O)(=O)c4ccc(C)cc4)[C@H](c4ccccc4F)C[C@@H]3N2S(=O)(=O)c2ccc(Cl)cc2)cc1`, for which the inhibition is 13.7% (inactive).

Turning to `CN1CCN(C(=O)c2ccc(-c3cc4nc(NCc5cccnc5)n(C)c(=O)c4s3)cc2)CC1`, the inhibition is -4.53% (inactive).

For `Nc1ncnc2c1ncn2[C@@H]1O[C@H](CNC(=O)[C@H](N)Cc2cccnc2)[C@@H](O)[C@H]1O`, the inhibition was -0.67% (inactive).

Consider `CC(C)CNC(=O)C(=O)NCC(c1ccc2c(c1)OCO2)N1CCOCC1` (stereo unspecified), for which the inhibition is -15.4% (inactive).

Turning to `CN(C)CCNC(=O)c1ccc(-c2cn3c(-c4ccc(Oc5ccccc5)cc4)cnc3cn2)cc1`, the inhibition is 99.7% (active).

Take `O=C(CCN1C(=O)[C@@H]2Cc3ccccc3CN2C1=O)NCc1ccccc1`: the inhibition was 4.93% (inactive).

On to `CC1(C(=O)NS(=O)(=O)c2cccc(F)c2)CCN1C(=O)Cc1ccc(Cl)cc1Cl` (stereo unspecified), for which the inhibition is -4.9% (inactive).

For the compound `CCc1nc2ccc(C(=O)Nc3cc(-c4ccccc4)ccc3OC)cn2c1N(CC)CC(=O)N(C)C`, the inhibition is -22.1% (inactive).

As for `Nc1nonc1-n1nnc(C(=O)N/N=C\c2ccncc2)c1CN1CCCCC1`, the inhibition is 23.4% (inactive).

As to `COc1cccc(C(O)c2ncc(-c3ccc4ccccc4c3)[nH]2)c1` (stereo unspecified), the inhibition is -68.4% (inactive).

As to `CCOC(=O)C1=CC[C@@H](c2ccccc2)N(S(=O)(=O)c2ccc(C)cc2)[C@H]1c1ccc(CC)cc1`, the inhibition was 13% (inactive).

Take `O=C1Nc2cc(C(=O)N3CCC(N4CCCCC4)CC3)ccc2S/C1=C\c1ccccc1`: the inhibition is 90.7% (active).

With `O=C(O)CC1S/C(=N\N=C/c2ccccc2O)N(c2ccc(O)cc2)C1=O` (stereo unspecified), the inhibition was -0.29% (inactive).

Turning to `NC(=O)C1CCN(C(=O)c2cc(S(=O)(=O)N3CCN(c4ccccc4)CC3)ccc2Cl)CC1`, the inhibition was 56.8% (active).

As for `CCN(CC)CCC(c1cc(OC)c(OC)c(OC)c1)c1c(OC)cc(OC)c2c(-c3ccccc3)cc(=O)oc12` (stereo unspecified), the inhibition was 27.4% (inactive).

For `COc1ccc(OC)c(S(=O)(=O)N2CCCC(C(=O)NCCc3ccccc3)C2)c1` (stereo unspecified), the inhibition was 5.79% (inactive).

In the case of `COc1ccc(-c2cc3nc(NCCOc4ccccc4)ccn3n2)cc1`, the inhibition was -70.4% (inactive).

In the case of `COc1ccc(OC)c(C(O)c2nc3ccccc3n2C)c1` (stereo unspecified), the inhibition is 0.26% (inactive).

For `CCN1CCN(CCNC(=O)c2ccc(/C=C3/Sc4ccccc4N(Cc4cccc(C)c4)C3=O)cc2)CC1`, the inhibition is 103% (active).

In the case of `OC[C@@H]1CN(Cc2ccc(F)cc2)C[C@H](n2cnc3c(NC4CCCC4)ncnc32)O1`, the inhibition is 12.2% (inactive).

`COc1ccc(Cl)cc1-c1cc(C(=O)Nc2cc(OC)c(OC)c(OC)c2)[nH]n1`: the inhibition was 33.8% (inactive).

Consider `O=C(NCc1ccc(F)cc1)c1cc(C2CCCCN2C(=O)c2cccs2)on1` (stereo unspecified), for which the inhibition was 12.7% (inactive).

On to `CCN(CC)S(=O)(=O)c1ccc(NC(=O)c2cccnc2Cl)c(NC(=O)c2cccnc2Cl)c1`, for which the inhibition was 104% (active).

`CC(C)(C)OC(=O)C[C@H]1C/C=C\C[C@@H](CC(=O)N[C@H](CO)Cc2ccccc2)C(=O)NC[C@@H](c2ccccc2)OC1=O`: the inhibition is -1.52% (inactive).

For the compound `O=C(O)CSc1c2c(nc3cc(C(=O)Nc4cccc(C(F)(F)F)c4)ccc13)CCCC2`, the inhibition is 13.5% (inactive).

As for `COc1ccc(-c2ccc(C(=O)NC(C)C)c3occc23)c(C)c1`, the inhibition is -11.5% (inactive).

On to `CSc1nc(-c2ccccc2)nc(C(Cl)Cl)n1`, for which the inhibition was 98.3% (active).

In the case of `COCCNC(=O)C1(C)CCCN(Cc2cccc(F)c2)C1` (stereo unspecified), the inhibition is 1.57% (inactive).

Consider `CN1OC[C@@H]2CN(C(=O)c3cccnc3)[C@H](c3ccc(N4CCCCC4)cc3)C[C@@H]21`, for which the inhibition is -11.6% (inactive).

As for `CC(C)Oc1c(Br)cc(Br)cc1/C=N/NC(N)=S`, the inhibition was 48.7% (inactive).

`O=C(CNC(=O)Cc1ccccc1)N=Nc1c(O)[nH]c2ccc(Br)cc12`: the inhibition is -7.31% (inactive).

For `Cc1cc(Br)ccc1NC(=O)CCCOc1cc(=O)n(C)c2ccccc12`, the inhibition was -16.6% (inactive).

For the compound `COc1ccc(-c2cc(NC=O)c3ncc(-c4cc(OC)c(OC)c(OC)c4)n3c2)c(OC)c1`, the inhibition is 1.14% (inactive).

In the case of `CC(C)CN(C(=O)COC(=O)c1ccc2ccccc2c1)c1c(N)n(Cc2ccccc2)c(=O)[nH]c1=O`, the inhibition was 86.1% (active).
